Most compounds without a hit are left out; they make up all but 27% or so of the library.
Cav3 T inh – Cav3.2 calcium influx blockers – cell-based, Fluo-4 calcium fluorescence, FDSS, MLSMR library, primary screen | AID 449739, 2010 | B-score at 10 µM | Cav3.2-expressing cells; stronger effect = lower value | Voltage-dependent T-type calcium channel subunit alpha-1H (Homo sapiens), O95180 | 100,000 tested, 4% active;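 active = single-dose well whose peak fluorescence ratio is a statistical outlier from its plate by either plate-standardised score or position-corrected B-score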
CYP2C19 act – human CYP2C19 activators, primary screen, biochemical, luminescence; Cytochrome P450 2C19 (Homo sapiens), P33261; recombinant CYP2C19, luciferin-H EGE luminescence; stronger effect = higher value; 0 = fully inhibited enzyme, 1 = untreated enzyme; activation factor at 5 µM; 96,000 tested, under 10 active; AID 1025, 2008;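 active = activation factor of at least 2 at 5 µM in the primary screen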
CYP2C9 inhib – blockers of cytochrome P450 2C9 activity – biochemical, luminescence, ADME assay, primary screen; P11712; CYP2C9 Supersomes, luciferin-H conversion; inhibition, % at 5 µM; 96,000 tested, 20% active;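 active = blocking of liver enzyme CYP2C9 beyond about 50% at 5 µM, limit read from the data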
Target sequence (P11712 whole entry, looked up): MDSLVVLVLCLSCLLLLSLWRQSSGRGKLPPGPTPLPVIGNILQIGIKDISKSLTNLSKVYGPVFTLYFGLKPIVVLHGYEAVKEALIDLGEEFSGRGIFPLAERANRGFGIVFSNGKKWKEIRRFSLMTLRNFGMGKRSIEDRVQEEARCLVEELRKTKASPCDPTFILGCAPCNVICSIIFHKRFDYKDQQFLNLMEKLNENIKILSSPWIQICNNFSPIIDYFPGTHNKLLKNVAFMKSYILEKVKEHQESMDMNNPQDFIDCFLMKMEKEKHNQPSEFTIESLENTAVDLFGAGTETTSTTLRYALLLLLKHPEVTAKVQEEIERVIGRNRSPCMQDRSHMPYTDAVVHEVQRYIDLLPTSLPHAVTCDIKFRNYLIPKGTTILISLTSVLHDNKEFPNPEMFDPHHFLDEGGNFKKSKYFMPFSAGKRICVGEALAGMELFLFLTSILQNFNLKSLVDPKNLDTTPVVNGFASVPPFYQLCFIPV
CYP2C9 act – human CYP2C9 activators, primary screen, biochemical, luminescence; recombinant CYP2C9, luciferin-H conversion; stronger effect = higher value; factor 1 = untreated enzyme, 0 = blocked; 96,000 tested, 1.4% active; activation factor at 5 µM;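 active = activation factor of 2 or more for CYP2C9 at a 5 µM dose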
CYP2C19 inhib – blockers of cytochrome P450 2C19 activity – biochemical, luminescence, ADME assay, primary screen; P33261; CYP2C19 Supersomes, luciferin-H EGE luminescence, 30 min; inhibition, % at 5 µM; 96,000 tested, 21% active;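 active = CYP2C19 inhibition above a set limit at 5 µM in the primary screen, cut at about 50% in these data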
Hits are given with their value; . = inactive; / = no result given.

SMILES	Cav3 T inh	CYP2C19 act	CYP2C9 inhib	CYP2C9 act	CYP2C19 inhib
C/C(=N\NC(=O)c1ccc(Br)cc1)C1C(=O)c2ccccc2C1=O	-4.2	.	.	.	.
CC(=O)Oc1ccc2oc(=O)c3c(c2c1)CCCN3C(=O)CN1CCN(c2ncccn2)CC1	.	.	.	.	.
Cc1ccccc1Nc1nnc(SCc2cc(=O)n3ccsc3n2)s1	.	.	.	.	.
COc1ccc(OC)c(NC(=O)CSc2ccccc2)c1	.	.	.	.	57
O=C(CC(NCCc1ccccc1)C(=O)O)Nc1ccc(O)cc1 (stereo not given)	/	.	.	.	.
Cc1ccc(S(=O)(=O)Cn2cnnn2)cc1	.	.	.	.	.
COc1cc(/C=C(\C#N)c2nc3ccccc3[nH]2)c([N+](=O)[O-])cc1OCc1ccccc1	.	.	76	.	.
O=C(O)C1C2C=CC(C2)C1C(=O)NCCc1cccc(Cl)c1 (stereo not given)	.	/	/	/	/
CCc1nnc(NC(=O)c2c(O)c3cccc4c3n(c2=O)CC4)s1	/	.	.	.	.
C=CCSc1nc(C)c(CC(=O)OCC(C)C)c(=O)[nH]1	.	.	.	.	.
Cc1ccc(NC(=O)c2cc(NC(=O)c3ccco3)ccc2N2CCOCC2)cc1Cl	.	.	69	.	.
CCNC(=S)NNC(=O)c1cccs1	.	/	/	/	/
Cn1nc(C(F)(F)F)cc1C(=O)NC1CCCCCC1	.	.	.	.	.
O=C(CSc1nc(Nc2ccccc2)nc(N2CCOCC2)n1)N1CCCC1	.	.	.	.	.
Cc1ccc(-c2nnc(N3CCN(C(=O)COc4ccccc4)CC3)c3ccccc23)cc1	-7.36	.	86.8	.	79.3
CCCCOC(=O)C(C#N)c1nc2ccccc2nc1N1CCN(Cc2ccc3c(c2)OCO3)CC1 (stereo not given)	.	.	92	.	65
Cc1ccsc1/C=C/c1ccc2cccc(O)c2n1	.	.	73	.	57
CCN(c1ccc(C)c(C)c1)S(=O)(=O)c1ccc2c(c1)CCN2C(=O)CCC(=O)O	.	.	52	.	.
Cc1ccc(N(Cc2ccco2)C(=O)c2cccc(S(=O)(=O)N(C)C)c2)cc1	-4.3	.	.	.	.
C=CCn1c(SCn2nnc3ccccc3c2=O)nnc1-c1ccc(Br)cc1	.	.	75.2	.	75.6
Cc1noc(C)c1CSCC(=O)OCC(=O)Nc1sccc1C#N	.	.	67	.	.
Cn1ncc(Cl)c1C(=O)N1CCCc2ccccc21	.	.	62.8	.	54.0
COc1ccc(-c2nn(-c3ccccc3)cc2/C=N/NS(=O)(=O)c2ccccc2)cc1	/	.	63	.	.
Cc1ccc2[nH]c3c(N4CCN(Cc5ccc6c(c5)OCO6)CC4)ncnc3c2c1	/	.	88	.	50
Brc1ccc(-c2cnc(-c3cccs3)o2)cc1	.	.	59	.	.
SMILES	Cav3 T inh	CYP2C19 act	CYP2C9 inhib	CYP2C9 act	CYP2C19 inhib
CCN(CC)CCN1C(=O)C(=O)/C(=C(/O)c2ccncc2)C1c1ccccc1 (stereo not given)	.	.	.	.	.
Brc1ccc(Oc2nsnc2N2CCOCC2)cc1	.	.	.	.	89
Cc1cc(NC(=O)CSc2nccn2-c2ccc(F)cc2)no1	.	.	.	.	68.8
C/C(N)=C(/C#N)C(=O)COC(=O)c1ccncc1	.	.	.	.	65
CCN(CC)C1CCCCC1NS(=O)(=O)c1ccc(Cl)cc1 (stereo not given)	.	.	.	.	.
COc1ccc(-c2cc(C(F)(F)F)n3nc(C(=O)Nc4cc(C)on4)cc3n2)cc1OC	/	.	.	.	.

Screening results from PubChem BioAssay.
